LASV entry inh: blocks Lassa virus binding to or entry into cells. Lassa virus pseudotype entry inhibition, cell reporter. Potency, µM (doses to about 37.9 µM), most hits filed as inhibitors. actives 1.2% (n = 300,000); calls by dose curve; tested in HEK293 cells; note: nearly all actives have a fitted effect of over 50% in size
FMDV antiviral: blocks foot and mouth disease virus; Potency, µM (titrated, usually from 57.9 µM), actives largely listed as inhibitors; AID 1159524; actives 1.2% (n = 410,000); FMDV antiviral cell-based qHTS; calls by dose curve; tested in HEK293T cells; note: read-out not given here; nearly all actives have a fitted effect of over 45% in size
MARV entry inh: inhibitors of Marburg virus binding or cell entry | Marburg virus pseudotyped entry inhibition, cell reporter | Potency, µM (series often up to 37.8 µM), hits mostly inhibitors | actives 1.8% (n = 300,000); calls by dose curve; tested in HEK293 cells
Vaccinia mCherry: inhibitors of vaccinia virus infection (mCherry reporter signal). Vaccinia virus mCherry reporter infection, fluorescence. actives 0.63% (n = 310,000). Potency, µM (doses to about 36.5 µM), actives largely listed as inhibitors; calls by dose curve; tested in A549 cells; note: nearly all actives have a fitted effect of over 35% in size
HCMV antiviral: human cytomegalovirus inhibition. HFF cells, HCMV-luciferase reporter, 72 h; hits give low values. activity change, negative = inhibition, % at 57.5 µM. actives 4.5% (n = 410,000); in the data active = activity change below about -60%; inconclusive = no clear call, values can overlap the other calls; inactive = above about -39%
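After 16 h attachment at 37C, HFF cells received test compound and HCMV-luciferase (1 PFU/cell); reporter luminescence read 72 h later, data normalized against buffer-only and known inhibitor Salinomycin.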
Vaccinia Venus: vaccinia inhibition (Venus reporter) | actives 0.46% (n = 330,000) | Vaccinia virus Venus reporter expression, fluorescence | Potency, µM (series often up to 36.5 µM), usual class: inhibitors; calls by dose curve; tested in A549 cells; note: nearly all actives have a fitted effect of over 30% in size
Of the large screens only hits and unclear results are named; the others gave an inactive call. An excerpt weighted towards active compounds, which were near 6.5% of everything screened.

CCOC(=O)C1CCCN(C(=O)c2ccccc2)CC1 (centres undefined)	none (no result: LASV entry inh, MARV entry inh)
CCCCn1c(NC(=O)c2ccccc2)c(C#N)c2nc3ccccc3nc21	LASV entry inh inconclusive, MARV entry inh inconclusive, HCMV antiviral -66.7 (no result: FMDV antiviral)
COc1ccc2c(=O)c(C(=O)NCCc3ccc(OC)c(OC)c3)c[nH]c2c1	LASV entry inh inconclusive, FMDV antiviral inconclusive, MARV entry inh 7.3µM (no result: Vaccinia mCherry, Vaccinia Venus)
Cc1ccc(C(=O)Nc2nc(C)c(C(=O)Nc3ccc4c(c3)CCC4)s2)cc1	LASV entry inh inconclusive, MARV entry inh 1.12µM, HCMV antiviral inconclusive
Cc1ccc(CN2C(=O)COCc3cc(-c4cccc(CO)c4)ccc32)cc1	none (no result: LASV entry inh, FMDV antiviral, MARV entry inh, Vaccinia mCherry, Vaccinia Venus)
Cc1ccc2nc(NC(=O)C3CCN(S(=O)(=O)c4cccc5nsnc45)CC3)sc2c1	LASV entry inh inconclusive, FMDV antiviral inconclusive, MARV entry inh inconclusive, HCMV antiviral -85
CCOc1ccc(NC(=O)COC(=O)C2C3CC4OC(=O)C2C4C3)cc1 (centres undefined)	none
O=C(CCc1ccccc1)NCC(=O)N/N=C/c1ccc2c(c1)OCO2	MARV entry inh inconclusive, HCMV antiviral inconclusive
O=C(CSc1cccc[n+]1[O-])c1ccc(Cl)s1	none
CSc1ccccc1C(=O)Nc1ccc(S(=O)(=O)NC2=NCCCCC2)cc1	none (no result: LASV entry inh, MARV entry inh, Vaccinia mCherry, Vaccinia Venus)
Cc1cc(-c2nnc(-c3ccccc3)c(-c3ccccc3)n2)c(C)o1	MARV entry inh inconclusive, HCMV antiviral -65 (no result: Vaccinia mCherry, Vaccinia Venus)
N#Cc1nc(-c2ccc(COc3ccccc3)o2)oc1NCc1ccccc1	HCMV antiviral inconclusive
O=C(C1CCCCC1)N1C[C@H](O)[C@H](n2cc(-c3ccc(F)cc3)nn2)C[C@@H]1c1ccc(Cl)cc1	MARV entry inh 7.91µM (no result: LASV entry inh, FMDV antiviral, Vaccinia mCherry, HCMV antiviral, Vaccinia Venus)
COc1ccc2nc(NC(=O)CNS(=O)(=O)c3cccs3)sc2c1	none (no result: FMDV antiviral)
COc1ccc(Cl)cc1C(=O)C1CCCN(Cc2cnc(C)s2)C1 (centres undefined)	LASV entry inh 11µM
COc1cccc(CNC(=O)CNC(=O)N2CC(=O)Nc3ccccc32)c1	none
Cc1nnc(N2CCC(C(=O)NCc3cccc(Cl)c3)CC2)c2nn(-c3ccccc3)c(C)c12	LASV entry inh inconclusive, HCMV antiviral -103 (no result: MARV entry inh)
C[C@@H]1CN([C@@H](C)CO)C(=O)c2cc(Br)cnc2O[C@H]1CN(C)C(=O)Cc1cccnc1	none (no result: LASV entry inh, MARV entry inh)
COc1ccc(-c2nc(-c3ccccc3)nc3ccccc23)cc1	none (no result: LASV entry inh, FMDV antiviral, MARV entry inh, Vaccinia mCherry, Vaccinia Venus)
CCN(CC)C(=O)c1sc2c(c1C)c(=O)n(CCc1ccccc1)c(=O)n2Cc1cccc(Cl)c1	LASV entry inh 6.31µM, FMDV antiviral inconclusive, HCMV antiviral inconclusive (no result: MARV entry inh)
CCC(NS(=O)(=O)c1ccc(OC)cc1)C(=O)NCCc1ccccc1 (centres undefined)	MARV entry inh inconclusive
CSC[C@H]1CN(c2ccccc2)C(=O)[C@@H]1CC(=O)Nc1ccccc1	none (no result: LASV entry inh, MARV entry inh)
O=C(C[n+]1ccc(/C=C/c2ccccc2)cc1)c1ccc2c(c1)OCCO2	LASV entry inh inconclusive, MARV entry inh inconclusive, HCMV antiviral -83
COc1ccc(N2CCN(C(=O)C3CCCN(S(=O)(=O)c4ccc5c(c4)CCCN5C(C)=O)C3)CC2)cc1 (centres undefined)	LASV entry inh inconclusive, FMDV antiviral inconclusive, Vaccinia mCherry inconclusive, HCMV antiviral -71, Vaccinia Venus inconclusive (no result: MARV entry inh)
COc1ccc(NS(=O)(=O)c2ccc(NC(=O)c3ccc(CN4CCOCC4)cc3)cc2)cc1	LASV entry inh inconclusive, MARV entry inh inconclusive, Vaccinia mCherry inconclusive, HCMV antiviral -88.8
CNc1ccc2nc3ccccc3[n+](C)c2c1	HCMV antiviral -101 (no result: LASV entry inh, MARV entry inh)
Cc1ccc(-c2nnc3sc(-c4ccncc4)nn23)cc1	MARV entry inh 5.8µM, HCMV antiviral inconclusive
O=C(Nc1cccs1)Nc1cc(C(F)(F)F)ccc1Cl	MARV entry inh inconclusive (no result: LASV entry inh)
Cc1ccccc1NC(=O)/C=C/c1cccs1	MARV entry inh inconclusive
Cc1cccc(N/C(N)=N/c2nc(C(F)(F)F)cc(=O)[nH]2)c1C	HCMV antiviral -104
Cc1ccc(/C=N/NC(=O)c2cc(-c3ccncc3)nc3ccccc23)o1	MARV entry inh inconclusive, Vaccinia mCherry inconclusive, HCMV antiviral -64
Cc1ccccc1NC(NC(=O)c1cccnc1)C(Cl)(Cl)Cl (centres undefined)	none
COc1ccccc1NC(=O)CSc1nnc(NC(=O)C2CC2)s1	none
CCC(=NCc1ccc(F)cc1)c1c(O)n(C)c(=O)n(C)c1=O	FMDV antiviral 40µM, MARV entry inh inconclusive, HCMV antiviral inconclusive (no result: Vaccinia mCherry, Vaccinia Venus)
CCn1c2c(c3cc(Br)ccc31)CCC/C2=N\O	HCMV antiviral -107.3 (no result: Vaccinia mCherry, Vaccinia Venus)
